Hits are enriched below; roughly 0.82% of the tested compounds scored in any of these assays.
eLon inh: inhibitors of E. coli Lon protease, primary screen, biochemical, fluorescence polarization | purified E. coli Lon protease | inhibition, % at 7.94 µM | 360,000 compounds, 0.42% hits | AID 602123, 2011; in the data active = inhibition above about 13%, passing the limit was not always enough
C-LANA FP: inhibitors of KSHV C-LANA binding to DNA, primary screen, biochemical, fluorescence polarization, FAM-LBS DNA, MBP-C-LANA, single point. Kaposi's sarcoma herpesvirus LANA C-terminal domain (residues 932-1162) DNA binding. inhibition, % at 9 µM. 340,000 compounds, 0.078% hits. AID 504423, 2011;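 active = highest replicate inhibition at or above 60% at 9 µM, even if other replicates fall short; inactive = all replicates below 60% inhibition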
RTF Ca sens inh: cardiac RTF calcium sensitivity inhibitors, primary screen, biochemical, IANBD-TnC fluorescence, EC70 calcium; IANBD-labeled cardiac RTF, Ca2+ fluorescence; inhibition, % at 7.15 µM; 340,000 compounds, 0.12% hits; AID 493244, 2011;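 active = inhibition above the mean inhibition of all tested compounds plus 3 SD, cut at about 17% in these data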;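 note: assay run at fixed EC70 calcium of 1.6 mM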
cardiac RTF act: cardiac RTF calcium sensitivity activators, primary screen, biochemical, IANBD-TnC fluorescence, EC20 calcium; IANBD-labeled TnC RTF fluorescence at EC20 calcium; 0% EC20 calcium, 100% full calcium; activation, % at 7.2 µM; 340,000 compounds, 0.24% hits;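 active = activation above the mean over all tested compounds plus 3 SD, cut at about 30% in these data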;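 note: rise in fluorescence read as greater calcium sensitivity of cardiac thin filaments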
Keap1-Nrf2 PPI: Keap1-Nrf2 protein-protein interaction inhibitors, primary screen, biochemical, fluorescence polarization, single point | Kelch-like ECH-associated protein 1 (Homo sapiens), Q14145 | Keap1 Kelch-Nrf2 peptide fluorescence polarization, 1536-well | inhibition, % at 9.4 µM | 340,000 compounds, 0.15% hits; in the data active = inhibition above about 12%; inconclusive = no clear call, values can overlap the other calls; inactive = below about 7.3%;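 note: human Keap1 Kelch domain with fluorescein labeled Nrf2 9mer peptide probe; higher means more block of Keap1 binding to Nrf2 peptide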
Target sequence (Q14145 whole entry, looked up, the tested form may be a part): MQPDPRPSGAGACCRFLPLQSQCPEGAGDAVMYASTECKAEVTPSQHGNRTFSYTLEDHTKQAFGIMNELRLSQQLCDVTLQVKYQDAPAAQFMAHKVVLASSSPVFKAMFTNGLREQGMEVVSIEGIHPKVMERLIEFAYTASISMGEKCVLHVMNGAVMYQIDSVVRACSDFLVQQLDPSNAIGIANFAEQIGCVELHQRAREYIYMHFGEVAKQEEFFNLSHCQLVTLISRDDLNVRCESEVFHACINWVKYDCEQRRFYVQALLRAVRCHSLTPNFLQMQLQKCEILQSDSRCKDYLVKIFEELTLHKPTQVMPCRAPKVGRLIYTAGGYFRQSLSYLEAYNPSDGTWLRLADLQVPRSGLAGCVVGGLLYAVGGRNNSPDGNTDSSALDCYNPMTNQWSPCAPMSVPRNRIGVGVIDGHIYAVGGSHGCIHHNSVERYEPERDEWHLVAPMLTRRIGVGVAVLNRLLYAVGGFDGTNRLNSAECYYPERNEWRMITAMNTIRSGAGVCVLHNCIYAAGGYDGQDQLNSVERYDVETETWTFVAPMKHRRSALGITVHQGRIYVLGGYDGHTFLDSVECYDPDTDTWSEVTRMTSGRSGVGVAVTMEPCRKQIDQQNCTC
E coli Lon conf: E. coli Lon protease inhibitor retest, confirmation, biochemical, fluorescence polarization | shares compounds with eLon inh | purified E. coli Lon | inhibition, % at 7.94 µM | 1,400 compounds, 31% hits | AID 602230, 2012; in the data active = inhibition above about 16%
Of the large screens only hits and unclear results are named; the others gave an inactive call (follow-up assays come after a bar, where shown).

COC(=O)C1C2CC3c4[nH]c5cc(OC)ccc5c4CCN3CC2CC(O)C1OC (stereo unspecified)	none
COc1ccc(C(NC(C)=O)c2cc(Cl)c3cccnc3c2O)cc1 (stereo unspecified)	none
Cc1ccc(N(CC(O)CN2CCOCC2)S(=O)(=O)c2ccc([N+](=O)[O-])cc2)cc1 (stereo unspecified)	eLon inh 16.7 | E coli Lon conf inactive
c1coc(-c2cnc3ccccc3n2)c1	eLon inh 35 (no result: C-LANA FP, RTF Ca sens inh, cardiac RTF act, Keap1-Nrf2 PPI) | E coli Lon conf inactive
O=C(O)C1CCCC2CN3CCc4c([nH]c5ccccc45)C3C(O)C21 (stereo unspecified)	eLon inh 20 | E coli Lon conf inactive
Cc1ccc(-c2[nH]c3cc(C(N)=O)ccc3c(=O)c2O)cc1	eLon inh 76.1 | E coli Lon conf 45.8
CCCCn1nnnc1C(c1ccc(OC)cc1)N1CCN(C/C=C/c2ccccc2)CC1 (stereo unspecified)	none (no result: C-LANA FP, RTF Ca sens inh, cardiac RTF act, Keap1-Nrf2 PPI)
CN(Cc1ccccn1)C(=O)c1cc(COc2ccc(F)cc2Cl)on1	none (no result: C-LANA FP, RTF Ca sens inh, cardiac RTF act, Keap1-Nrf2 PPI)
CCN1CCN(C(=O)CSCc2nc(-c3ccc(OC)c(OC)c3)oc2C)CC1	eLon inh 15 | E coli Lon conf inactive
O=C(NCc1ccc(F)cc1F)[C@@H]1CCCN1C(=O)[C@@H]1CCCN1C(=O)c1ccccc1	none (no result: C-LANA FP, RTF Ca sens inh, cardiac RTF act, Keap1-Nrf2 PPI)
CC1CCCCN1CCNC(=O)c1cnn2ccccc12 (stereo unspecified)	eLon inh 14 | E coli Lon conf inactive
Cc1ccc(C(O)c2ncc(-c3ccc(Cl)cc3)[nH]2)cc1F (stereo unspecified)	none (no result: C-LANA FP, RTF Ca sens inh, cardiac RTF act, Keap1-Nrf2 PPI)
Nc1ccc(-c2nc3ccc(N)cc3[nH]2)cc1	none
Cc1cc(CN(C)C(=O)c2cc(COc3ccc(F)cc3Cl)on2)n[nH]1	eLon inh 31.8 | E coli Lon conf inactive
O=C(CN(Cc1ccco1)Cc1ccco1)Nc1cc(S(=O)(=O)N2CCCCC2)ccc1Cl	none
O=C(COC(=O)CNS(=O)(=O)c1c(F)cccc1F)NC(=O)NC1CCCCC1	eLon inh 27 | E coli Lon conf inactive
CN(C)CCCn1c(=S)[nH]c2ccccc2c1=O	none
N=c1c2c(-c3ccccc3)c(-c3ccccc3)n(Cc3ccco3)c2ncn1CCCn1ccnc1	none
CN(C)c1ccc2nc3ccc(=O)cc-3sc2c1	eLon inh 40 (no result: C-LANA FP, RTF Ca sens inh, cardiac RTF act, Keap1-Nrf2 PPI) | E coli Lon conf 44
COc1ccc(NC(=O)C2(C)CCN2Cc2cccc(OC)c2F)cc1OC (stereo unspecified)	none (no result: C-LANA FP, RTF Ca sens inh, cardiac RTF act, Keap1-Nrf2 PPI)
CCCNC(=O)c1ccc2c(=O)c(O)c(-c3ccc(OC)cc3)[nH]c2c1	eLon inh 172.3 | E coli Lon conf 112.0
Cn1cnc2ncnn2c1=S	none (no result: C-LANA FP, RTF Ca sens inh, cardiac RTF act, Keap1-Nrf2 PPI)
Fc1ccccc1C(c1nnnn1Cc1ccc2c(c1)OCO2)N1CCN(Cc2ccco2)CC1 (stereo unspecified)	eLon inh 16 | E coli Lon conf inactive
O=C(N=Nc1c(O)[nH]c2ccc(Br)cc12)c1ccccc1-n1cccc1	eLon inh 24 | E coli Lon conf inactive
CCOc1ccc(/C(O)=C2/C(=O)C(=O)N(c3ccccn3)C2c2ccc(C)cc2)c(C)c1 (stereo unspecified)	eLon inh 26 | E coli Lon conf inactive
COc1cc(C2C(C#N)=C(N)OC3=C2C(=O)CC(C)(C)C3)c([N+](=O)[O-])cc1OC (stereo unspecified)	eLon inh 34 | E coli Lon conf 19
Cc1oc2ccc(Br)cc2c(=O)c1-c1nn[nH]n1	eLon inh 21 | E coli Lon conf inactive
CCOC(=O)N1CCN(Cc2nc3ccc([N+](=O)[O-])cc3c(=O)n2-c2ccccc2F)CC1	eLon inh 18 | E coli Lon conf inactive
COc1ccc(N2CCN(C3CCCCC3NS(=O)(=O)c3ccc(Cl)cc3)CC2)cc1 (stereo unspecified)	none
Cc1c(C)c2ccc(OCC(=O)NCCc3c[nH]c4ccccc34)cc2oc1=O	none (no result: C-LANA FP, RTF Ca sens inh, cardiac RTF act, Keap1-Nrf2 PPI)
Cc1ccc(C(=O)N2[C@@H]3CN(C)C(=O)[C@@]2(Cc2ccccc2)[C@H]2C(=O)N(C)C(=O)[C@@H]32)cc1	none
